Molecules are shown by their SMILES. Activity calls are given as the source filed them. The calls were made as follows: active = hit-call score of the fitted dose curve at least 0.9, where 1 is the maximum; inactive = score below 0.9.

Transcription factor Sp1 (Homo sapiens), sequence (P08047 whole entry, looked up): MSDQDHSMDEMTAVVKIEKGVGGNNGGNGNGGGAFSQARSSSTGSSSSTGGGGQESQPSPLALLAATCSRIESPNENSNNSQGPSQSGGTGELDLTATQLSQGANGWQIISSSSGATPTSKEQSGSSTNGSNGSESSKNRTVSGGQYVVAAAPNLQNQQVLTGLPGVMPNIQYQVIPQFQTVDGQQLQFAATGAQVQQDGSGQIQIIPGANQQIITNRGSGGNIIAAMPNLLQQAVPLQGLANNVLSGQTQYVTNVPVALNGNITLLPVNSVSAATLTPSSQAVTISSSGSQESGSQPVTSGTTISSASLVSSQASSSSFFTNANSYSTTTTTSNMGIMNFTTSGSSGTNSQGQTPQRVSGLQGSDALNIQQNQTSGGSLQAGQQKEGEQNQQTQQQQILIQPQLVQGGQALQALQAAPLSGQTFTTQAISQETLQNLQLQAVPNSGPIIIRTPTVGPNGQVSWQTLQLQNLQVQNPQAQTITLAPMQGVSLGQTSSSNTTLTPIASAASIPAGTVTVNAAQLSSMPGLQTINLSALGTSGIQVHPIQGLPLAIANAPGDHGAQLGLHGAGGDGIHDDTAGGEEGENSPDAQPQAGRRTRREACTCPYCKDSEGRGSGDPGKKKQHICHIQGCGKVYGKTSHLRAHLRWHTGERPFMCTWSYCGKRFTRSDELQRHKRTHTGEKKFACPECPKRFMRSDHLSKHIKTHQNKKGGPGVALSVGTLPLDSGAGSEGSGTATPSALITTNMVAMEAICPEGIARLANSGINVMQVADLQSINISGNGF

The target in one test is Transcription factor Sp1 (Homo sapiens) (UniProt P08047). As to the kind of experiment: ATG_Sp1_CIS: Attagene CIS-FACTORIAL HepG2 Assay for human Specificity Protein 1 (Sp1) (AID 2282961). As to conditions: HepG2 Sp1 cis-reporter transcription, actives raise or lower the signal. Summed up:
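Read-out is reporter transcript level, measured by RT-PCR and fluorescent capillary electrophoresis after 24 h chemical treatment. System: transiently transfected HepG2 cells reporting endogenous transcription factor activity; gain or loss fitted against DMSO baseline.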
In the case of `ClC(Cl)(Cl)c1ccccc1`, the result was inactive.

For the compound `CCOP(=S)(Oc1ccc([N+](=O)[O-])cc1)c1ccccc1` (stereo not given), the compound was called inactive.

Turning to `CCCCN(CCCC)SN(C)C(=O)Oc1cccc2c1OC(C)(C)C2`, the result was inactive.

On to `Nc1ccc2ccccc2c1`, for which the compound was called inactive.

Take `O=C(O)C1C(C(=O)O)C2(Cl)C(Cl)=C(Cl)C1(Cl)C2(Cl)Cl` (stereo not given): the call was inactive.

`Cc1cccc(N)c1`: the compound was classed as inactive.

Regarding `CCCCOCCOP(=O)(OCCOCCCC)OCCOCCCC`, the result was inactive.

With `CN(C)C(=O)Cl`, the result was inactive.

Turning to `O=C(O)C(Cl)Cl`, the result was inactive.

As for `CCOS(=O)(=O)OCC`, the outcome was inactive.

For the compound `OCC1CO1` (stereo not given), the compound was classed as inactive.

With `CCCCN(CCCC)N=O`, the outcome was inactive.

Consider `CSC(C)(C)C=NO`, for which the result was inactive.

For the compound `CCCCCCCc1ccc(O)cc1`, the result was inactive.

For the compound `CCN(CC)c1ccccc1`, the outcome was inactive.

Regarding `Nc1cc2c3c(c1)C(c1ccccc1)=N[C@@H](NC(=O)c1cccnc1)C(=O)N3CC2`, the call was inactive.

Turning to `O=C(O)CF`, the compound was classed as inactive.

Regarding `Nc1ccc(Cl)cc1`, the result was inactive.

`CC(Cl)(Cl)C(=O)O`: the result was inactive.

On to `CCOP(=S)(OCC)SCS(=O)(=O)CC`, for which the compound was called inactive.

Turning to `CCOC(=O)c1ccccc1C(=O)OCC`, the compound was called inactive.

Consider `CCC1(c2ccccc2)C(=O)N=C(O)NC1=O` (stereo not given), for which the compound was called inactive.

Consider `O=C(CBr)OCc1ccccc1`, for which the result was inactive.

For `Cc1ccc(O)cc1C`, the compound was classed as inactive.

As to `c1ccc(OP(Oc2ccccc2)Oc2ccccc2)cc1`, the result was inactive.

Consider `O=[N+]([O-])c1ccccc1`, for which the compound was classed as inactive.

As for `CCCCc1ccc(O)cc1`, the result was inactive.

Turning to `COCCOCCO`, the outcome was inactive.

Take `[N-]=[N+]=[N-]`: the call was inactive.

As for `ClC(Cl)c1ccccc1`, the outcome was inactive.

`Nc1ccc(Sc2ccc(N)cc2)cc1`: the compound was called inactive.

For the compound `CCCN(CCC)c1c([N+](=O)[O-])cc(C(C)C)cc1[N+](=O)[O-]`, the result was inactive.

For the compound `CC1=C(C(=O)Nc2ccccc2)S(=O)(=O)CCO1`, the compound was called inactive.

As for `CC(Cc1ccc(OCC(=O)O)cc1)NCC(O)c1csc(C(F)(F)F)n1` (stereo not given), the call was inactive.

On to `NNC(N)=S`, for which the result was inactive.

Turning to `c1cc2c3c(cccc3c1)CC2`, the result was inactive.

In the case of `c1ccc2c(c1)Nc1ccccc1S2`, the outcome was inactive.

With `Cc1ccc([N+](=O)[O-])cc1C`, the call was inactive.

As a reminder, the AC50 is the concentration at which the activity in the assay is half-maximal. Turning to `CC(C)(C)c1ccc(O)cc1`, the AC50 was 175 µM (active).

Tested on in another test: not listed separately
As to the kind of experiment: ATG_SREBP_CIS: Attagene CIS-FACTORIAL HepG2 Assay for human Sterol Regulatory Element Binding (SREBP) (AID 2282962). As to conditions: HepG2 Attagene cis-factorial SREBP reporter, mRNA; actives raise or lower the signal. Summed up:
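HepG2 cells transiently transfected with multiplexed cis-promoter reporter units sensing endogenous transcription factors; reporter mRNA measured 24 h after dosing by RT-PCR, 6-FAM labeling, HpaI digestion and capillary electrophoresis. Bidirectional fit versus DMSO.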
With `ClC(Cl)(Cl)c1ccccc1`, the compound was classed as inactive.

For `CCCCN(CCCC)SN(C)C(=O)Oc1cccc2c1OC(C)(C)C2`, the compound was classed as inactive.

As for `Nc1ccc2ccccc2c1`, the call was inactive.

With `O=C(O)C1C(C(=O)O)C2(Cl)C(Cl)=C(Cl)C1(Cl)C2(Cl)Cl` (stereo not given), the outcome was inactive.

As for `Cc1cccc(N)c1`, the compound was classed as inactive.

Regarding `CCCCOCCOP(=O)(OCCOCCCC)OCCOCCCC`, the result was inactive.

For `CN(C)C(=O)Cl`, the outcome was inactive.

As for `OCC1CO1` (stereo not given), the compound was called inactive.

With `CCN(CC)c1ccccc1`, the call was inactive.

`Nc1cc2c3c(c1)C(c1ccccc1)=N[C@@H](NC(=O)c1cccnc1)C(=O)N3CC2`: the AC50 was 66.8 µM (active).

As to `O=C(O)CF`, the compound was called inactive.

Regarding `Nc1ccc(Cl)cc1`, the compound was classed as inactive.

Take `CC(Cl)(Cl)C(=O)O`: the outcome was inactive.

In the case of `CCOP(=S)(OCC)SCS(=O)(=O)CC`, the result was inactive.

For `Cc1ccc(O)cc1C`, the outcome was inactive.

`c1ccc(OP(Oc2ccccc2)Oc2ccccc2)cc1`: the call was inactive.

In the case of `O=[N+]([O-])c1ccccc1`, the call was inactive.

As for `CCCCc1ccc(O)cc1`, the result was inactive.

`COCCOCCO`: the compound was classed as inactive.

Consider `[N-]=[N+]=[N-]`, for which the result was inactive.

For the compound `Nc1ccc(Sc2ccc(N)cc2)cc1`, the result was inactive.

`CCCN(CCC)c1c([N+](=O)[O-])cc(C(C)C)cc1[N+](=O)[O-]`: the compound was called inactive.

On to `CC(Cc1ccc(OCC(=O)O)cc1)NCC(O)c1csc(C(F)(F)F)n1` (stereo not given), for which the compound was classed as inactive.

As to `c1cc2c3c(cccc3c1)CC2`, the compound was called inactive.

Consider `c1ccc2c(c1)Nc1ccccc1S2`, for which the compound was called inactive.

Turning to `Cc1ccc([N+](=O)[O-])cc1C`, the outcome was inactive.

Take `CC(C)(C)c1ccc(O)cc1`: the AC50 was 26.8 µM (active).

A further test deals with Signal transducer and activator of transcription 3 (Homo sapiens) (UniProt P40763). Nature of the test: ATG_STAT3_CIS: Attagene CIS-FACTORIAL HepG2 Assay for human Signal Transducer and Activator of Transcription 3 (STAT3) (AID 2282963). Conditions: HepG2, Attagene cis-factorial STAT3 reporter transcription; actives raise or lower the signal. Summed up: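 Endogenous STAT3-responsive cis-element activity was read in transiently transfected HepG2 cells after 24 h treatment. Reporter transcripts were quantified via RT-PCR and capillary electrophoresis, with DMSO as negative control and bidirectional curve fitting.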
Signal transducer and activator of transcription 3 (Homo sapiens), sequence (P40763 whole entry, looked up): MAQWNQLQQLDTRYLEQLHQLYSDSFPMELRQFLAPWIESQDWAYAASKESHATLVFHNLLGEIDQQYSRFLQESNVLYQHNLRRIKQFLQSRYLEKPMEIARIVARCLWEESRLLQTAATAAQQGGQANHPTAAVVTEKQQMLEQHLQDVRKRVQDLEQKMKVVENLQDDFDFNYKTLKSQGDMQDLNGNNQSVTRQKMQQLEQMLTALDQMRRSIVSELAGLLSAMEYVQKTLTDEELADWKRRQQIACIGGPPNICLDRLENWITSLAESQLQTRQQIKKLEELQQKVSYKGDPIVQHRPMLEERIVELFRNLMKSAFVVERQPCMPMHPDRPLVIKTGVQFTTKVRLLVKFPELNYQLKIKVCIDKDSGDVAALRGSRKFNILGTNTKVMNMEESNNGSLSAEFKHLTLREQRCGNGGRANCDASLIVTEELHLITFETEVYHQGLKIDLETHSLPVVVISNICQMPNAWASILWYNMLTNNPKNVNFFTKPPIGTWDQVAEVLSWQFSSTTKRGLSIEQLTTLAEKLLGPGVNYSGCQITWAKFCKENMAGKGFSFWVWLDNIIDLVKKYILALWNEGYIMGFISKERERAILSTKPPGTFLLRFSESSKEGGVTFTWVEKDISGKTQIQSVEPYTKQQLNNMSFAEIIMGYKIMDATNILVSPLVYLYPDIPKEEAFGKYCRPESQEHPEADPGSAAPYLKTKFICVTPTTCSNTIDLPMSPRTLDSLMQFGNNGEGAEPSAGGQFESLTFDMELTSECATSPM
Take `ClC(Cl)(Cl)c1ccccc1`: the result was inactive.

`CCOP(=S)(Oc1ccc([N+](=O)[O-])cc1)c1ccccc1` (stereo not given): the compound was classed as inactive.

With `CCCCN(CCCC)SN(C)C(=O)Oc1cccc2c1OC(C)(C)C2`, the result was inactive.

In the case of `Nc1ccc2ccccc2c1`, the compound was called inactive.

For `O=C(O)C1C(C(=O)O)C2(Cl)C(Cl)=C(Cl)C1(Cl)C2(Cl)Cl` (stereo not given), the outcome was inactive.

Consider `Cc1cccc(N)c1`, for which the outcome was inactive.

With `CCCCOCCOP(=O)(OCCOCCCC)OCCOCCCC`, the outcome was inactive.

Turning to `CN(C)C(=O)Cl`, the call was inactive.

On to `O=C(O)C(Cl)Cl`, for which the call was inactive.

As to `CCOS(=O)(=O)OCC`, the outcome was inactive.

Consider `OCC1CO1` (stereo not given), for which the compound was classed as inactive.

For the compound `CCCCN(CCCC)N=O`, the compound was called inactive.

Regarding `CSC(C)(C)C=NO`, the compound was called inactive.

Consider `CCCCCCCc1ccc(O)cc1`, for which the compound was called inactive.

`CCN(CC)c1ccccc1`: the result was inactive.

As to `Nc1cc2c3c(c1)C(c1ccccc1)=N[C@@H](NC(=O)c1cccnc1)C(=O)N3CC2`, the compound was called inactive.

In the case of `O=C(O)CF`, the compound was called inactive.

Regarding `Nc1ccc(Cl)cc1`, the compound was called inactive.

As for `CC(Cl)(Cl)C(=O)O`, the call was inactive.

As for `CCOP(=S)(OCC)SCS(=O)(=O)CC`, the outcome was inactive.

Take `CCOC(=O)c1ccccc1C(=O)OCC`: the result was inactive.

Regarding `CCC1(c2ccccc2)C(=O)N=C(O)NC1=O` (stereo not given), the compound was called inactive.

Take `O=C(CBr)OCc1ccccc1`: the result was inactive.

Take `Cc1ccc(O)cc1C`: the call was inactive.

With `c1ccc(OP(Oc2ccccc2)Oc2ccccc2)cc1`, the compound was classed as inactive.

With `O=[N+]([O-])c1ccccc1`, the result was inactive.

With `CCCCc1ccc(O)cc1`, the compound was called inactive.

Regarding `COCCOCCO`, the outcome was inactive.

Take `[N-]=[N+]=[N-]`: the compound was classed as inactive.

With `ClC(Cl)c1ccccc1`, the result was inactive.

On to `Nc1ccc(Sc2ccc(N)cc2)cc1`, for which the call was inactive.

For the compound `CCCN(CCC)c1c([N+](=O)[O-])cc(C(C)C)cc1[N+](=O)[O-]`, the result was inactive.

As to `CC1=C(C(=O)Nc2ccccc2)S(=O)(=O)CCO1`, the compound was classed as inactive.

Turning to `CC(Cc1ccc(OCC(=O)O)cc1)NCC(O)c1csc(C(F)(F)F)n1` (stereo not given), the compound was classed as inactive.

With `NNC(N)=S`, the call was inactive.

As for `c1cc2c3c(cccc3c1)CC2`, the compound was classed as inactive.

Take `c1ccc2c(c1)Nc1ccccc1S2`: the call was inactive.

Consider `Cc1ccc([N+](=O)[O-])cc1C`, for which the compound was classed as inactive.

Regarding `CC(C)(C)c1ccc(O)cc1`, the compound was called inactive.

Source of the values: PubChem BioAssay (EPA / NIEHS).
